In ChEMBL document CHEMBL1157539, “Thousands of chemical starting points for antimalarial lead identification” (Nature, 2010):

The molecules below were run on Plasmodium falciparum (assay: GSK_TCMDC: Inhibition of Plasmodium falciparum Dd2 in whole red blood cells, using parasite LDH activity as an index of growth. Test compounds present at 2uM).
Format: functional
`CS(=O)(=O)Nc1cccc(-c2cnc3[nH]cc(-c4ccc(C(=O)O)c(F)c4)c3c2)c1` showed an Inhibition of 76%. For `COc1ccc(-c2ccc(NC(=O)c3cccc(C#N)c3)cc2)cc1CN(C)C.O=C(O)C(F)(F)F`, the Inhibition was 10%. `Cc1cc(=NN=Cc2ccc(F)cc2)c2ccc(C(F)(F)F)cc2[nH]1` was tested, and the Inhibition was 24%. `Brc1ccsc1-c1nc(NCCC(c2ccccc2)c2ccccc2)no1` gave an Inhibition of 81%. `CCN1CCC(N(Cc2ccc(-c3ccc(C(F)(F)F)cc3)cc2)C(=O)Cn2c(CCc3cccc(F)c3F)cc(=O)c3c2CCCC3)CC1.O=C(O)C(O)C(O)C(=O)O` was tested, and the Inhibition was 96%. For `CC1(C)N=C(N)N=C(NOCc2ccc(Cl)c(Cl)c2)N1`, the Inhibition was 27%. `COc1ccc(Cc2c(C)nc3nc(N)nc(N)c3c2C)cc1.Cl` showed an Inhibition of 2%. Work on `Cc1[nH]c(C)c(-c2ccc(Oc3ccc(O)cc3)cc2)c(=O)c1Cl` yielded an Inhibition of 87%. `Nc1nc(N)c2c(Oc3cccnc3)cccc2n1` was tested, and the Inhibition was 0%. In the case of `CN1CCN(c2ccc3[nH]c(-c4ccc(Cc5cc(Cl)ccc5OCc5ccccc5)o4)nc3c2)CC1.Cl`, the Inhibition is reported as 79%. With `COc1ccc(-c2ccc(NC(=O)c3ccc(C#N)cc3)cc2)cc1CN1CCN(C)CC1.O=C(O)C(F)(F)F` the Inhibition was 49%. For `O=C(Nc1ccc2c(c1)OCO2)NC1CCN(c2ccnc(Nc3ccc(F)cc3)n2)C1` (stereo not given), the Inhibition was 89%. Work on `COc1cc(CNC[C@@H](O)[C@H](Cc2ccccc2)NC(=O)c2cc(C3CCCC3)cc(N3CCCCS3(=O)=O)c2)cc(OC)c1.Cl` yielded an Inhibition of 96%. Work on `CC(C)(C)OC(=O)[C@H](CC(N)=O)NC(=O)c1ccc(-c2ccc(-c3nc4cc(C(F)(F)F)ccc4[nH]3)s2)cc1` yielded an Inhibition of 88%. Molecule `COc1ccc(C(=O)C2CCN(CCCCNC(=O)c3ccc(NC(=O)c4ccc(Cl)cc4)cc3)CC2)c(OC)c1` has an Inhibition of 13%. With `Cc1ccc2nc(C)n(C3CCN(C(=O)C4(c5ccccc5)CC4)CC3)c2c1` the Inhibition was 83%. Molecule `COc1ccc(CNCc2ccsc2)cc1-c1ccc(OC)c(S(=O)(=O)NCCN2CCCC2)c1.O=C(O)C(F)(F)F` has an Inhibition of 62%. Molecule `Br.CC(CON1C(N)=NC(N)=NC1(C)C)Cc1ccc(Cl)cc1Cl` (stereo not given) has an Inhibition of 97%. Molecule `CCOC(=O)C(=O)N1c2ccc(OCC)cc2-c2c(ssc2=S)C1(C)C` has an Inhibition of 100%. `CC1(C)N=C(N)N=C(N)N1c1ccc(Cl)c(Cl)c1.Cl` was tested, and the Inhibition was 56%. In the case of `O=C(Nc1ccon1)c1cc(-c2cccnc2)nc2ccc(Cl)cc12`, the Inhibition is reported as 76%. For `N#CCSc1nnc(-c2ccccc2)c2ccccc12`, the Inhibition was 73%. `CCCCNCc1ccc(-c2nc(CN(CCCn3ccnc3)C(=O)C3COc4ccccc4O3)cs2)cc1.O=C(O)C(F)(F)F` (stereo not given) gave an Inhibition of 8%. In the case of `CCNc1cc(C(=O)N[C@@H](Cc2ccccc2)[C@H](O)CNC2CC3CCC2C3)cc(N2CCCCS2(=O)=O)c1.Cl` (stereo not given in full), the Inhibition is reported as 73%. `CC(O)C(C)(CO)NCc1ccc2c3c(cccc13)-c1ccccc1-2.Cl` (stereo not given) gave an Inhibition of 85%. With `Br.CC1(C)N=C(N)N=C(N)N1OCC1COc2ccccc2O1` (stereo not given) the Inhibition was 66%. `CCCCCOc1ccc(C(O)C(CN2CCCCC2)c2ccccc2)cc1.Cl` (stereo not given) showed an Inhibition of 95%. `O=C(NCc1cccc(F)c1)Nc1cccc(-c2cccc(-c3nc4ccccc4[nH]3)c2)c1` was tested, and the Inhibition was 27%. For `Cc1nc2ccccc2c(=O)n1/N=C/c1ccccc1[N+](=O)[O-]`, the Inhibition was 26%. `CCOc1ccc(Br)cc1/C=C/C(=O)Nc1ccc2c(c1)CCCN(C)C2.O=C(O)C(F)(F)F` gave an Inhibition of 17%. `O=C(Cc1cccc2ccccc12)NC1CCN(c2ccnc3cc(Cl)ccc23)C1.O=C(O)C(F)(F)F` (stereo not given) showed an Inhibition of 97%. Molecule `Cl.NC(=O)c1sc(-n2cnc3ccc(OCC4CCNCC4)cc32)cc1OCc1ccccc1C(F)(F)F` has an Inhibition of 62%. Work on `COc1ccccc1-n1ccnc1SCC(=O)Nc1cccc(C(F)(F)F)c1` yielded an Inhibition of 96%. For `Cc1cnccc1/C=C/c1cccc(OCCCN2CCc3ccc(S(C)(=O)=O)cc3CC2)c1`, the Inhibition was 72%. Molecule `CC(C)NCc1ccc(-c2cccc(-c3nc4ccccc4[nH]3)c2)cc1.O=C(O)C(F)(F)F` has an Inhibition of 34%. Work on `CN(C)c1ccc2nc(N)nc(N)c2c1Cl.Cl` yielded an Inhibition of 0%. Molecule `Cc1ccc(CNC(=O)c2cc3c(=O)n4cccc(C)c4nc3n(CCN3CCOCC3)c2=N)cc1` has an Inhibition of 21%. Molecule `COc1c(C2CCN(CCN3CCC(NC(=O)c4ccc(-c5ccc(C(F)(F)F)cc5)cc4)CC3)CC2)ccc2c1CCCC2` has an Inhibition of 35%. Work on `CCN(CC)Cc1cc(NC(=O)c2ccccc2O)ccc1Oc1ccc(Cl)cc1.Cl` yielded an Inhibition of 88%. `Cc1cc(C(=O)N[C@H]2CCN(Cc3ccc(OCCCN(C)C)cc3)C2)ccc1Br.O=C(O)C(F)(F)F` was tested, and the Inhibition was 62%.

Each molecule was assayed on HepG2 (assay: GSK_TCMDC: Percent inhibition of human HepG2 cell line. Test compounds present at 10uM.).
Format: functional
`CS(=O)(=O)Nc1cccc(-c2cnc3[nH]cc(-c4ccc(C(=O)O)c(F)c4)c3c2)c1` showed an Inhibition of 27%. `COc1ccc(-c2ccc(NC(=O)c3cccc(C#N)c3)cc2)cc1CN(C)C.O=C(O)C(F)(F)F` showed an Inhibition of 11%. Molecule `Cc1cc(=NN=Cc2ccc(F)cc2)c2ccc(C(F)(F)F)cc2[nH]1` has an Inhibition of 4%. Work on `Brc1ccsc1-c1nc(NCCC(c2ccccc2)c2ccccc2)no1` yielded an Inhibition of 17%. Molecule `CCN1CCC(N(Cc2ccc(-c3ccc(C(F)(F)F)cc3)cc2)C(=O)Cn2c(CCc3cccc(F)c3F)cc(=O)c3c2CCCC3)CC1.O=C(O)C(O)C(O)C(=O)O` has an Inhibition of 55%. Work on `CC1(C)N=C(N)N=C(NOCc2ccc(Cl)c(Cl)c2)N1` yielded an Inhibition of 5%. With `COc1ccc(Cc2c(C)nc3nc(N)nc(N)c3c2C)cc1.Cl` the Inhibition was 61%. Molecule `Cc1[nH]c(C)c(-c2ccc(Oc3ccc(O)cc3)cc2)c(=O)c1Cl` has an Inhibition of 0%. `Nc1nc(N)c2c(Oc3cccnc3)cccc2n1` was tested, and the Inhibition was 65%. `CN1CCN(c2ccc3[nH]c(-c4ccc(Cc5cc(Cl)ccc5OCc5ccccc5)o4)nc3c2)CC1.Cl` was tested, and the Inhibition was 27%. `COc1ccc(-c2ccc(NC(=O)c3ccc(C#N)cc3)cc2)cc1CN1CCN(C)CC1.O=C(O)C(F)(F)F` gave an Inhibition of 21%. For `O=C(Nc1ccc2c(c1)OCO2)NC1CCN(c2ccnc(Nc3ccc(F)cc3)n2)C1` (stereo not given), the Inhibition was 5%. `COc1cc(CNC[C@@H](O)[C@H](Cc2ccccc2)NC(=O)c2cc(C3CCCC3)cc(N3CCCCS3(=O)=O)c2)cc(OC)c1.Cl` gave an Inhibition of 16%. In the case of `CC(C)(C)OC(=O)[C@H](CC(N)=O)NC(=O)c1ccc(-c2ccc(-c3nc4cc(C(F)(F)F)ccc4[nH]3)s2)cc1`, the Inhibition is reported as 62%. Work on `COc1ccc(C(=O)C2CCN(CCCCNC(=O)c3ccc(NC(=O)c4ccc(Cl)cc4)cc3)CC2)c(OC)c1` yielded an Inhibition of 47%. With `Cc1ccc2nc(C)n(C3CCN(C(=O)C4(c5ccccc5)CC4)CC3)c2c1` the Inhibition was 8%. For `COc1ccc(CNCc2ccsc2)cc1-c1ccc(OC)c(S(=O)(=O)NCCN2CCCC2)c1.O=C(O)C(F)(F)F`, the Inhibition was 18%. For `Br.CC(CON1C(N)=NC(N)=NC1(C)C)Cc1ccc(Cl)cc1Cl` (stereo not given), the Inhibition was 61%. `CCOC(=O)C(=O)N1c2ccc(OCC)cc2-c2c(ssc2=S)C1(C)C` showed an Inhibition of 5%. For `CC1(C)N=C(N)N=C(N)N1c1ccc(Cl)c(Cl)c1.Cl`, the Inhibition was 67%. `O=C(Nc1ccon1)c1cc(-c2cccnc2)nc2ccc(Cl)cc12` showed an Inhibition of 0%. Molecule `N#CCSc1nnc(-c2ccccc2)c2ccccc12` has an Inhibition of 5%. Work on `CCCCNCc1ccc(-c2nc(CN(CCCn3ccnc3)C(=O)C3COc4ccccc4O3)cs2)cc1.O=C(O)C(F)(F)F` (stereo not given) yielded an Inhibition of 6%. For `CCNc1cc(C(=O)N[C@@H](Cc2ccccc2)[C@H](O)CNC2CC3CCC2C3)cc(N2CCCCS2(=O)=O)c1.Cl` (stereo not given in full), the Inhibition was 0%. Work on `CC(O)C(C)(CO)NCc1ccc2c3c(cccc13)-c1ccccc1-2.Cl` (stereo not given) yielded an Inhibition of 81%. `Br.CC1(C)N=C(N)N=C(N)N1OCC1COc2ccccc2O1` (stereo not given) gave an Inhibition of 56%. `CCCCCOc1ccc(C(O)C(CN2CCCCC2)c2ccccc2)cc1.Cl` (stereo not given) showed an Inhibition of 11%. With `O=C(NCc1cccc(F)c1)Nc1cccc(-c2cccc(-c3nc4ccccc4[nH]3)c2)c1` the Inhibition was 28%. `Cc1nc2ccccc2c(=O)n1/N=C/c1ccccc1[N+](=O)[O-]` gave an Inhibition of 0%. `CCOc1ccc(Br)cc1/C=C/C(=O)Nc1ccc2c(c1)CCCN(C)C2.O=C(O)C(F)(F)F` was tested, and the Inhibition was 40%. `O=C(Cc1cccc2ccccc12)NC1CCN(c2ccnc3cc(Cl)ccc23)C1.O=C(O)C(F)(F)F` (stereo not given) was tested, and the Inhibition was 13%. Work on `Cl.NC(=O)c1sc(-n2cnc3ccc(OCC4CCNCC4)cc32)cc1OCc1ccccc1C(F)(F)F` yielded an Inhibition of 18%. `COc1ccccc1-n1ccnc1SCC(=O)Nc1cccc(C(F)(F)F)c1` showed an Inhibition of 1%. In the case of `Cc1cnccc1/C=C/c1cccc(OCCCN2CCc3ccc(S(C)(=O)=O)cc3CC2)c1`, the Inhibition is reported as 1%. `CC(C)NCc1ccc(-c2cccc(-c3nc4ccccc4[nH]3)c2)cc1.O=C(O)C(F)(F)F` showed an Inhibition of 21%. In the case of `CN(C)c1ccc2nc(N)nc(N)c2c1Cl.Cl`, the Inhibition is reported as 68%. `Cc1ccc(CNC(=O)c2cc3c(=O)n4cccc(C)c4nc3n(CCN3CCOCC3)c2=N)cc1` showed an Inhibition of 31%. `COc1c(C2CCN(CCN3CCC(NC(=O)c4ccc(-c5ccc(C(F)(F)F)cc5)cc4)CC3)CC2)ccc2c1CCCC2` showed an Inhibition of 42%. `CCN(CC)Cc1cc(NC(=O)c2ccccc2O)ccc1Oc1ccc(Cl)cc1.Cl` showed an Inhibition of 32%. `Cc1cc(C(=O)N[C@H]2CCN(Cc3ccc(OCCCN(C)C)cc3)C2)ccc1Br.O=C(O)C(F)(F)F` was tested, and the Inhibition was 88%.
